Holding throughout (assay): thermal shift delta Tm vs DMSO control; higher = stronger stabilization (binding)
Conditions in all cases: 12.5 µM; protein concentration 2 µM

Test [1] deals with LOC_OS01G57100-cb003. A digest of the protocol:
(§1)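 Heating from 25°C to 95°C at 0.05°C/s, fluorescence was recorded for 19.5 μl wells of 2 μM E. coli-expressed, purified rice kinase domain in 100 mM potassium phosphate pH 7.5, 150 mM NaCl, 10% glycerol and 5 × SYPRO Orange with compound in DMSO. Boltzmann fits gave melting temperatures for this differential scanning fluorimetry assay. The shift reported is the mean of three replicates against the DMSO-only protein.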

Test [2] has as its system LOC_OS01G60330-cb001. A digest of the protocol:
as §1

Test [3] deals with LOC_OS01G60700-cb002. A digest of the protocol: as §1
The test system of test [4] is LOC_OS01G63280-cb003. A digest of the protocol: as §1
Test [5] has as its system LOC_OS01G67340-cb003. A digest of the protocol:
as §1

Test [6] concerns LOC_OS01G70970-cb002. The essentials:
as §1

Test [7] deals with LOC_OS02G07810-cb001. The essentials: as §1
The subject of test [8] is LOC_OS02G08530-cb003. A digest of the protocol: as §1
Test [9] concerns LOC_OS02G14120-cb001. A digest of the protocol:
as §1

Test [10] relates to LOC_OS02G17970-cb001. A digest of the protocol:
as §1

Test [11] deals with LOC_OS02G45750-cb003. The essentials: as §1
For test [12], the system named is LOC_OS02G54510-cb004. A digest of the protocol:
as §1

Test [13] has as its system LOC_OS03G04050-cb001. The essentials:
as §1

The subject of test [14] is LOC_OS03G12390-cb001. The essentials:
as §1

For test [15], the system named is LOC_OS03G27990-cb004. A digest of the protocol: as §1
In test [16] the test system is LOC_OS03G50450-cb001. The essentials:
as §1

In test [17] the test system is LOC_OS03G50810-cb003. A digest of the protocol: as §1
Test [18] concerns LOC_OS04G35114-cb001. A digest of the protocol: as §1
Test [19] deals with T1, LOC_OS04G38480-cb003.
T1 sequence (whole entry): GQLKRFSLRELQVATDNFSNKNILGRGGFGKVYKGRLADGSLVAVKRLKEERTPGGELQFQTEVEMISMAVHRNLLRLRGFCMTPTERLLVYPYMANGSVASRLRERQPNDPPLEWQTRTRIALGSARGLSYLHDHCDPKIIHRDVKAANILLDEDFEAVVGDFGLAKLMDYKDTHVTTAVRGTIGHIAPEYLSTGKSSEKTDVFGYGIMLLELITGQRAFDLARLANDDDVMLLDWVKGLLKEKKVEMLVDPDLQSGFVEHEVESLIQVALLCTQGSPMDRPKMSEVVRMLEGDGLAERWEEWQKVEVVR
The essentials: as §1

Test [20] concerns T2, LOC_OS04G41100-cb001.
T2 sequence (whole entry): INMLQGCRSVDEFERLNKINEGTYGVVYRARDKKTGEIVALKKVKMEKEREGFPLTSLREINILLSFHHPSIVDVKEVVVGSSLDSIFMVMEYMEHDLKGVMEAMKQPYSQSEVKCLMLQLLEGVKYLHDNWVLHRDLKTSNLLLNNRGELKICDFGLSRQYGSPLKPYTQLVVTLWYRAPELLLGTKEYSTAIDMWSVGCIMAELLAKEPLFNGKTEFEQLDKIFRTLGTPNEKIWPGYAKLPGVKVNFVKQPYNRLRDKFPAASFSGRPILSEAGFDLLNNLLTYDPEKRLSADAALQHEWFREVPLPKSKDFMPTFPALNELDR
A digest of the protocol: as §1
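Also: purified Escherichia coli-expressed rice kinase domain construct.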

As to `COC1(c2sc3c(N4CCOCC4)nc(-c4cnc(N)nc4)nc3c2C)COC1`, the “thermal shift delta Tm” value in [1] was 0.25 °C; in test [2], 2.64 °C; in [3], 0.38 °C; in [4], -0.37 °C; in test [5] it was 0.5 °C; in test [6], 0.89 °C. In addition, the “thermal shift delta Tm” value in [7] turned out to be 0.33 °C; in test [8], 2.22 °C; in [9], 0.63 °C; in test [10], 0.32 °C; in [11], 1.67 °C; in test [12] it was 3.13 °C. The “thermal shift delta Tm” value was -0.01 °C in [13]; 0.74 °C in test [14]; 0.96 °C in test [15]; 4.14 °C in test [16]; 0.91 °C in test [17]; 2.13 °C in [18]. For the same compound, the “thermal shift delta Tm” value in test [19] turned out to be 1.11 °C; in test [20], 0.5 °C.

For `CS(=O)(=O)N1CCN(Cc2cc3nc(-c4cccc5[nH]ncc45)nc(N4CCOCC4)c3s2)CC1` [Pictilisib (GDC-0941)], the “thermal shift delta Tm” value in test [1] was 0.25 °C; in test [2] it was 2.44 °C; in test [3] it was 0.85 °C; in test [4], -0.25 °C; in test [5], -0.42 °C; in test [6], 0.62 °C. Besides, the “thermal shift delta Tm” value was 0.7 °C in test [7]; 1.22 °C in [8]; 0.32 °C in test [9]; 0.17 °C in test [10]; 0.86 °C in test [11]; 0.25 °C in [12]. Also, the “thermal shift delta Tm” value in test [13] stood at 0.28 °C; in test [14], 0.14 °C; in [15], 0.17 °C; in test [16], 0.22 °C; in test [17], 1.56 °C; in test [18], 1.73 °C. For the same compound, the results for the “thermal shift delta Tm” value in test [19] and in test [20] were -0.11 °C and 0.72 °C, respectively.

Take `Cc1[nH]c(/C=C2\C(=O)Nc3ccccc32)c(C)c1CCC(=O)O` [Orantinib (TSU-68, SU6668)]: the “thermal shift delta Tm” value in test [1] amounted to 2.5 °C; in [2], 12.6 °C; in test [3] it was 0.82 °C; in test [4] it was 0.57 °C; in test [5], 1.81 °C; in [6] it was 4.33 °C. In addition, the “thermal shift delta Tm” value in test [7] is 1.32 °C; in test [8], 4.91 °C; in [9] it was 7.18 °C; in test [10], 0.78 °C; in test [11], 0 °C; in [12] it was 2.74 °C. In addition, the “thermal shift delta Tm” value turned out to be 0.04 °C in test [13]; 9.53 °C in [14]; 0.65 °C in [15]; 5.03 °C in [16]; 0 °C in [17]; 8.78 °C in test [18]. Also, the “thermal shift delta Tm” value amounted to 4.57 °C in test [19] and 0.53 °C in [20].

Take `COC(=O)N[C@@H](C)CNc1nccc(-c2cn(C(C)C)nc2-c2cc(Cl)cc(NS(C)(=O)=O)c2F)n1` [Encorafenib (LGX818)]: the “thermal shift delta Tm” value in [1] was 1.3 °C; in test [2], 0.6 °C; in test [3], 1.13 °C; in test [4], 16.6 °C; in test [5], 0.27 °C; in test [6] it was 0.24 °C. Further, the “thermal shift delta Tm” value in [7] was 0.09 °C; in test [8], 0.83 °C; in test [9], 1.23 °C; in [10], 0.55 °C; in test [11] it was 0.44 °C; in test [12] it was -0.06 °C. The “thermal shift delta Tm” value in test [13] was 0.22 °C; in test [14], -0.2 °C; in test [15], 0.34 °C; in test [16], 0.01 °C; in test [17], 0.12 °C; in test [18] it was 0.62 °C. For the same compound, the “thermal shift delta Tm” value in [19] is 0.49 °C; in test [20], 1.63 °C.

For `COc1cccc(-c2cc(=O)c3ccccc3o2)c1N`, the “thermal shift delta Tm” value in [1] was -0.23 °C; in test [2], 0.99 °C; in [3], 0.39 °C; in test [4] it was -0.2 °C; in test [5] it was -0.8 °C; in test [6], 0.32 °C. Besides, the “thermal shift delta Tm” value in test [7] was 0.94 °C; in [8] it was 0.37 °C; in test [9], -0.3 °C; in [10] it was -0.31 °C; in test [11], -0.15 °C; in test [12], 0.15 °C. Further, the “thermal shift delta Tm” value amounted to 0.23 °C in test [13]; 0.21 °C in [14]; 0.01 °C in [15]; 0.16 °C in test [16]; 0.04 °C in [17]; 0.26 °C in test [18]. In addition, the “thermal shift delta Tm” value in test [19] is -0.06 °C; in [20] it was 0.2 °C.

`O=c1cc(N2CCOCC2)oc2c1ccc1ccccc12`: the “thermal shift delta Tm” value in [1] was -0.21 °C; in test [2], -0.04 °C; in test [3], 0.19 °C; in [4] it was 0.17 °C; in [5], 0.3 °C; in test [6] it was -0.28 °C. Also, the “thermal shift delta Tm” value worked out at 0.45 °C in [7]; 0.22 °C in test [8]; 1.47 °C in test [9]; 0.01 °C in test [10]; 0.57 °C in test [11]; 0.45 °C in test [12]. In addition, the “thermal shift delta Tm” value in test [13] was found to be 0.58 °C; in test [14] it was 1.07 °C; in test [15], 0.27 °C; in test [16], 0.43 °C; in test [17] it was 0.29 °C; in [18] it was 0.64 °C. Moreover, the “thermal shift delta Tm” value in test [19] was 2.01 °C; in [20], 0.31 °C.

(Values after the supplement of paper PMC9694430.)
